Test systems include HCT-15 colon; HT29 colon; SNB-75 CNS; SNB-19 CNS; PC-3 prostate; SK-MEL-5 melanoma; UACC-62 melanoma; SK-MEL-28 melanoma; SK-MEL-2 melanoma; SN12C renal; UO-31 renal; TK-10 renal; ACHN renal; CAKI-1 renal; A498 renal; MOLT-4 leukemia.
Assay in all cases: NCI-60 one-dose screen, 48 h (100 = growth as untreated, 0 = no growth, -100 = all killed)
A further assay concerns U251 CNS. The conditions noted are these: 10 µM unless noted.
Another assay concerns LOX IMVI melanoma. The note with it: 10 µM unless noted.
For the next assay, the system named is EKVX NSCLC. The conditions noted are these: 10 µM unless noted.
The next assay has as its system CCRF-CEM leukemia. The conditions noted are these: 10 µM unless noted.

This is an account of results in PubChem BioAssay (NCI).

Molecules are shown by their SMILES. Values joined by “and” are separate entries in the source; they are usually repeats but may differ in a detail not shown here. Identical values can stand only once. Compounds without any hit were thinned out: in the full panel of roughly 83,000, 20% have a hit.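 Values shown are percent growth following 48 h exposure of cells in 96-well plates to a single concentration of compound; below 10 was considered active.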 Values without a mark were called inactive. Active and inactive are the calls of the source.

Consider `CC(=O)Oc1ccc(C(c2ccc(OC(C)=O)cc2)c2ccccn2)cc1`, for which the growth is 84.3% and 76.4% in the assay with HCT-15 colon (10 µM unless noted); 91.8% and 87.1% in the assay with HT29 colon (10 µM unless noted); 56.7% and 80.9% with SNB-75 CNS (10 µM unless noted); 104% and 98.8% in the assay on SNB-19 CNS (10 µM unless noted); 96% and 96.2% with U251 CNS; 73.6% and 68.9% in the assay on PC-3 prostate (10 µM unless noted). Further, the growth in the assay on SK-MEL-5 melanoma (10 µM unless noted) is -7.6% (active); in the assay with UACC-62 melanoma (10 µM unless noted), 96.5% and 89.4%; in the assay on LOX IMVI melanoma, 90.3% and 77.5%; in the assay on SK-MEL-28 melanoma (10 µM unless noted), 107%; with SK-MEL-2 melanoma (10 µM unless noted) it was 107% and 94.3%; in the assay with EKVX NSCLC, 82.5% and 87.8%. For the same compound, the growth in the assay with SN12C renal (10 µM unless noted) is 29.3% and 30.9%; with UO-31 renal (10 µM unless noted), 74.3% and 89.2%; in the assay with TK-10 renal (10 µM unless noted) it was 77.1% and 86.1%; with ACHN renal (10 µM unless noted), 82.5% and 81.1%; in the assay on CAKI-1 renal (10 µM unless noted), 100% and 117%; with A498 renal (10 µM unless noted), 91.1%. The growth is 98.8% and 90.9% with CCRF-CEM leukemia; 93.3% and 103% with MOLT-4 leukemia (10 µM unless noted).
With `O=[N+]([O-])c1ccc(N/N=C/C2CCCCCC2)c([N+](=O)[O-])c1`, the growth in the assay with HCT-15 colon (10 µM unless noted) was 89.1%; in the assay with HT29 colon (10 µM unless noted), 100%; in the assay on SNB-75 CNS (10 µM unless noted), 117%; in the assay on SNB-19 CNS (10 µM unless noted) it was 102%; in the assay with U251 CNS, 96.8%; in the assay with PC-3 prostate (10 µM unless noted) it was 79.7%. Further, the growth in the assay on SK-MEL-5 melanoma (10 µM unless noted) was 96.9%; in the assay with UACC-62 melanoma (10 µM unless noted), 81%; in the assay with LOX IMVI melanoma it was 89.2%; in the assay with SK-MEL-28 melanoma (10 µM unless noted), 99.7%; in the assay on SK-MEL-2 melanoma (10 µM unless noted), 105%; with EKVX NSCLC, 84.9%. Also, the growth in the assay with SN12C renal (10 µM unless noted) was 92%; in the assay with UO-31 renal (10 µM unless noted) it was 61.2%; with TK-10 renal (10 µM unless noted) it was 118%; in the assay on ACHN renal (10 µM unless noted), 70.4%; in the assay with CAKI-1 renal (10 µM unless noted), 74.2%; in the assay on A498 renal (10 µM unless noted) it was 62.7%. Also, the results for the growth in the assay with CCRF-CEM leukemia and in the assay with MOLT-4 leukemia (10 µM unless noted) were 51.6% and 77.3%, respectively.
Turning to `O=C(Nc1ccccc1)OCC(CN1CCCCC1)OC(=O)Nc1ccccc1` (stereo unspecified), the growth with HCT-15 colon (10 µM unless noted) is 84.9% and 99.5%; in the assay on HT29 colon (10 µM unless noted), 69.6% and 87.2%; in the assay on SNB-75 CNS (10 µM unless noted) it was 56.4% and 80.6%; in the assay on SNB-19 CNS (10 µM unless noted), 90.9% and 92.8%; with U251 CNS, 67.7% and 91.1%; in the assay with PC-3 prostate (10 µM unless noted) it was 75.5%. In addition, the growth in the assay with SK-MEL-5 melanoma (10 µM unless noted) is 60.5% and 93.7%; in the assay with UACC-62 melanoma (10 µM unless noted), 80.7% and 101%; with LOX IMVI melanoma, 76.7% and 95.2%; in the assay on SK-MEL-28 melanoma (10 µM unless noted) it was 91.5% and 105%; with SK-MEL-2 melanoma (10 µM unless noted), 85.6% and 108%; in the assay on EKVX NSCLC, 82.5%. Also, the growth in the assay on SN12C renal (10 µM unless noted) was 77.5% and 94%; with UO-31 renal (10 µM unless noted), 53.5% and 66.7%; in the assay with TK-10 renal (10 µM unless noted), 93.2% and 104%; with ACHN renal (10 µM unless noted), 72.9% and 92.8%; in the assay with CAKI-1 renal (10 µM unless noted), 71.6% and 86%; in the assay on A498 renal (10 µM unless noted), 79.5% and 68.7%. For the same compound, the growth in the assay with CCRF-CEM leukemia is 82.3%; in the assay on MOLT-4 leukemia (10 µM unless noted), 64.8% and 87.9%.
Consider `CS/C(=C\c1ccc(C(=O)c2ccc(C)cc2)n1C)S(C)=O` (stereo unspecified), for which the growth with HCT-15 colon (10 µM) is 87.6%; with HCT-15 colon (100 µM), 55.1%; in the assay on HT29 colon (10 µM), 94%; in the assay on HT29 colon (100 µM), 81.2%; with SNB-75 CNS (10 µM) it was 96.1%; in the assay on SNB-75 CNS (100 µM) it was 100%. The growth in the assay with SNB-19 CNS (10 µM) is 91.3%; in the assay on SNB-19 CNS (100 µM) it was 77.5%; in the assay on U251 CNS it was 74.7% [100 µM]; with PC-3 prostate (10 µM) it was 76.6%; with PC-3 prostate (100 µM), 71.1%; in the assay with SK-MEL-5 melanoma (10 µM), 81.2%. Moreover, the growth in the assay with SK-MEL-5 melanoma (100 µM) is 36.5%; in the assay with UACC-62 melanoma (10 µM), 83.3%; in the assay with UACC-62 melanoma (100 µM), 61.4%; in the assay with LOX IMVI melanoma, 99.4%; in the assay on SK-MEL-28 melanoma (10 µM), 84.7%; with SK-MEL-28 melanoma (100 µM), 74.9%. Also, the growth in the assay on SK-MEL-2 melanoma (10 µM) is 98.8%; in the assay on SK-MEL-2 melanoma (100 µM), 81.4%; with EKVX NSCLC, 63.8% [100 µM]; in the assay on SN12C renal (10 µM), 82%; with SN12C renal (100 µM) it was 80.9%; in the assay on UO-31 renal (10 µM), 92.2%. For the same compound, the growth is 57.8% in the assay on UO-31 renal (100 µM); 108% in the assay with TK-10 renal (10 µM); 87% in the assay on TK-10 renal (100 µM); 87.4% in the assay on ACHN renal (10 µM); 83.2% in the assay on ACHN renal (100 µM); 75.5% in the assay with CAKI-1 renal (10 µM). For the same compound, the growth is 63.2% with CAKI-1 renal (100 µM); 108% in the assay on A498 renal (10 µM); 109% in the assay on A498 renal (100 µM); 72.5% [100 µM] in the assay with CCRF-CEM leukemia; 93.9% in the assay with MOLT-4 leukemia (10 µM); 66.8% in the assay with MOLT-4 leukemia (100 µM).
For `Cc1ccc([N+](=O)[O-])cc1Br`, the growth in the assay with HCT-15 colon (10 µM unless noted) is 101%; with HT29 colon (10 µM unless noted), 70.7%; with SNB-75 CNS (10 µM unless noted), 104%; with SNB-19 CNS (10 µM unless noted) it was 97.9%; with U251 CNS, 96.4%; in the assay on PC-3 prostate (10 µM unless noted), 94.8%. The growth is 99.8% with SK-MEL-5 melanoma (10 µM unless noted); 95.8% in the assay on UACC-62 melanoma (10 µM unless noted); 105% with LOX IMVI melanoma; 104% in the assay with SK-MEL-28 melanoma (10 µM unless noted); 95.6% with SK-MEL-2 melanoma (10 µM unless noted); 101% with EKVX NSCLC. Also, the growth in the assay on SN12C renal (10 µM unless noted) was 98.2%; in the assay with UO-31 renal (10 µM unless noted), 92.1%; with TK-10 renal (10 µM unless noted), 97.1%; in the assay with ACHN renal (10 µM unless noted), 98.3%; in the assay with CAKI-1 renal (10 µM unless noted), 101%; in the assay on A498 renal (10 µM unless noted) it was 88.5%. Further, the growth in the assay on CCRF-CEM leukemia was 105%; with MOLT-4 leukemia (10 µM unless noted), 81.7%.
